An excerpt weighted towards active compounds, which were near 19% of everything screened.
ASM inhibitor: Inhibitors of Secretory Acid Sphingomyelinase (S-ASM): qHTS; Sphingomyelin phosphodiesterase (Homo sapiens), P17405; placental ASM, HMU-PC fluorogenic substrate, 60 min; Potency, µM (top dose mostly 57.5 µM), usual class: inhibitors; actives 0.006% (n = 340,000); AID 504937, 2011
Target sequence (P17405 47-631 limits assumed): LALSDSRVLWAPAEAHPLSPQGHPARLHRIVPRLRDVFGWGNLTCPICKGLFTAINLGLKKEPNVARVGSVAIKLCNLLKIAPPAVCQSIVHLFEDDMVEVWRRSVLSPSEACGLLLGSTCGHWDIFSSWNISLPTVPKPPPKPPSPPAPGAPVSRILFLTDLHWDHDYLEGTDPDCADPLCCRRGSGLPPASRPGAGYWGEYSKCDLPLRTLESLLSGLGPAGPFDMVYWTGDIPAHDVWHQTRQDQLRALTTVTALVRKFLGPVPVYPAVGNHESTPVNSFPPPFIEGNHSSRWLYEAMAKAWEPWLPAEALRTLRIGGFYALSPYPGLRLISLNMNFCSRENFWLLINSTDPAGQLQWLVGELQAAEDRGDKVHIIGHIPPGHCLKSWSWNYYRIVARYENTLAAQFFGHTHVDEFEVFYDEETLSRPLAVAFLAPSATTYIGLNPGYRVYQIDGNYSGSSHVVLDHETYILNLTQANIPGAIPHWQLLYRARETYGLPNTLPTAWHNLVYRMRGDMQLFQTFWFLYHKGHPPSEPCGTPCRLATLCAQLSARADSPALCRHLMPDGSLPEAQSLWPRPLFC
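qHTS format. ASM enzyme prepared from human placenta hydrolyses the fluorogenic substrate HMU-PC0 (9 uM final) over 60 min at 37 °C after a 10 min compound preincubation.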
TGFb SMAD3 inh: qHTS for Inhibitors of TGF-b. actives 1.2% (n = 410,000). HepG2 CAGA-GFP TGF-b/SMAD3 reporter, GFP fluorescence, 18 h; TGF-beta stimulated, 500 pg/mL final. Potency, µM (doses to about 46.1 µM), most hits filed as inhibitors; note: nearly all actives have a fitted effect of over 65% in size
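Read-out: total well GFP (ex488/em500-530) summed from mean per-cell fluorescence. Cells: HEPG2 CAGA-GFP, 1% FBS DMEM, 18 h at 37 degrees C with 500 pg/mL final TGF-beta. Unstimulated wells served as the full-inhibition control; stimulated DMSO wells = 0%.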
TDP1 cell noCPT: qHTS for Inhibitors of human tyrosyl-DNA phosphodiesterase 1 (TDP1): qHTS in cells in absence of CPT; AID 686978, 2013; actives 15% (n = 420,000); DT40 Tdp1-/- hTDP1 cells, no CPT, ATP luminescence, 48 h; Potency, µM (top dose mostly 46.2 µM), usual class: inhibitors; note: nearly all actives have a fitted effect of over 55% in size
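Chicken DT40 Tdp1-/- cells stably complemented with human TDP1 were seeded at 400 cells/well with DMSO in place of 20 nM camptothecin. After compound pinning, cells grew at least 48 hr at 37 °C; viability read by CellTiter-Glo luminescence.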
IL1B secr inh: qHTS for Inhibitors of Inflammasome Signaling: IL-1-beta AlphaLISA Primary Screen; actives 4.7% (n = 360,000); THP-1 LPS/ATP IL-1B secretion, AlphaLISA, 16 h; hits give low values; activity change, % at 57.5 µM; in the data active = activity change below about -50%; inconclusive = mostly about -30% to -49%
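Secreted IL-1B measured by AlphaLISA bead assay after 16 h compound exposure of THP-1 cells; compounds (final up to 57.5 uM) added 1 h before LPS (250 ng/mL) and ATP (1.25 mM) stimulation; lower signal means less secretion.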
TDP1 cell CPT: qHTS for Inhibitors of human tyrosyl-DNA phosphodiesterase 1 (TDP1): qHTS in cells in presence of CPT. chicken DT40 Tdp1-/-;hTDP1 cells + 20 nM CPT, ATP luminescence, 48 h. Potency, µM (doses to about 46.2 µM), actives largely listed as inhibitors. actives 12% (n = 420,000). AID 686979, 2013; note: nearly all actives have a fitted effect of over 55% in size
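Chicken DT40 Tdp1-/- cells stably complemented with human TDP1 were seeded at 400 cells/well in medium containing 20 nM camptothecin, exposed to pin-transferred compounds, and grown at 37 °C for at least 48 hr. Viability was read as ATP luminescence.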
HepG2 tox: qHTS for Inhibitors of TGF-b: Cytotox Counterscreen; Potency, µM (series often up to 46.1 µM), usual class: cytotoxic; HepG2 CAGA-GFP viability, ATP luminescence, 18 h; actives 0.76% (n = 410,000); AID 588856, 2011
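CellTiter-Glo luminescence gave cytotoxicity after 18 hours at 37 degrees C. The cells were HepG2 CAGA-GFP in 1% FBS DMEM, stimulated with 500 pg/mL TGF-beta after compound addition. %Activity was normalised to no-cell wells (complete cell-killing) and DMSO (no toxicity), and curves were fitted and classified.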
Large screens that a line does not name were inactive. Unless noted, calls come from the whole dose curve; as a rule, active = well fitted curve in the direction sought with a large enough effect; inconclusive = small, poorly fitted or top-dose-only effect, or another doubt; inactive = no such curve, though single readings can be large; an effect the other way counts as inactive or inconclusive.

Cc1ccc(OCc2cc(C(=O)N3CCCC3)no2)cn1	TDP1 cell noCPT inconclusive
CCOC(=O)C(CC)Sc1nnc(COc2ccc(C)cc2)n1-c1ccccc1 (stereo unspecified)	TDP1 cell noCPT inconclusive, TDP1 cell CPT 20.6µM
Cc1cccc(C)c1NC(=O)C1CCCN1S(=O)(=O)c1ccc2c(c1)n(C)c(=O)c(=O)n2C (stereo unspecified)	none
CC[C@]12c3[nH]c4ccc(Cl)cc4c3CCN1C(=O)[C@@H](CC(=O)NC(C)(C)C)C[C@@H]2C(=O)N1CCN(C(=O)c2ccco2)CC1	TGFb SMAD3 inh inconclusive, TDP1 cell noCPT 18µM, TDP1 cell CPT 15µM
COc1ccc(-c2ccc(CN3C(C(C)C)C(=O)N(Cc4cn(CCC5OCCCO5)nn4)CCS3(=O)=O)cc2)cc1OC (stereo unspecified)	TDP1 cell noCPT inconclusive, TDP1 cell CPT inconclusive (no result: ASM inhibitor)
COc1cccc(Oc2ccc(C(F)(F)F)cc2NC(=O)CN2C(=O)NC3(CCCC3)C2=O)c1	TGFb SMAD3 inh 18µM, TDP1 cell noCPT inconclusive, TDP1 cell CPT 15µM, HepG2 tox 13µM
CN(C)c1ccc(-c2n(C)c3ccccc3[n+]2C)cc1	TDP1 cell noCPT 0.82µM, IL1B secr inh -80, TDP1 cell CPT 1.6µM
CCc1nn(C(CC)C(=O)NCc2cccc(OC)c2OC)c(=O)c2cc3occc3n12 (stereo unspecified)	TGFb SMAD3 inh inconclusive, TDP1 cell noCPT 18.4µM, TDP1 cell CPT 20.6µM
O=c1c2ccccc2[nH]c2ccccc12	TDP1 cell noCPT 16µM, TDP1 cell CPT 8.2µM
O=C(NNS(=O)(=O)c1ccccc1)c1ccc(S(=O)(=O)N2CCCCC2)cc1	none
Cc1cc(C)n(-c2ccc(C(=O)NCC3Cc4cc(-c5cnccn5)ccc4O3)cc2)n1 (stereo unspecified)	none (no result: ASM inhibitor, TGFb SMAD3 inh, IL1B secr inh, HepG2 tox)
COC(=O)c1ccc(NC(=O)Nc2ccc([N+](=O)[O-])cc2)cc1	TDP1 cell noCPT 2.3µM, IL1B secr inh inconclusive, TDP1 cell CPT 2.6µM
Cc1nc2ccccc2n(CC(=O)Nc2cc(Cl)cc(Cl)c2)c1=O	TDP1 cell noCPT 15µM, TDP1 cell CPT 9.2µM
C/C(=N\NC(=O)c1ccccc1)c1ccccc1Br	TDP1 cell noCPT 0.65µM, TDP1 cell CPT 0.82µM
COc1cc(CNc2ncnc3c2ncn3[C@H]2CN(Cc3cccc(C(F)(F)F)c3)C[C@@H](CO)O2)cc(OC)c1OC	TDP1 cell noCPT 16.4µM, TDP1 cell CPT 18.4µM (no result: ASM inhibitor)
N#Cc1cccc(NC(=O)c2cc(C3CCCCN3C(=O)C3CC3)on2)c1 (stereo unspecified)	TDP1 cell noCPT inconclusive, TDP1 cell CPT 26µM (no result: ASM inhibitor)
Fc1ccccc1N1CCN(C(c2cccs2)c2nnnn2CCc2ccccc2)CC1 (stereo unspecified)	TDP1 cell noCPT inconclusive, TDP1 cell CPT inconclusive
Cc1c(Cl)cccc1NC(=O)N1CCCN(c2nc(-c3ccccc3)ns2)CC1	TDP1 cell noCPT inconclusive, IL1B secr inh -61, TDP1 cell CPT inconclusive
Cc1ccc(Cl)cc1NC(=O)C1CCCN(S(=O)(=O)c2cccc3cccnc23)C1 (stereo unspecified)	TDP1 cell noCPT inconclusive, TDP1 cell CPT inconclusive (no result: ASM inhibitor, IL1B secr inh)
CC(C)CNC(=O)CSc1nc(-c2cccs2)cc(C(F)(F)F)n1	TDP1 cell noCPT inconclusive, TDP1 cell CPT inconclusive
COc1cc(NC(=O)C(NS(=O)(=O)c2ccc3c(c2)CCCC(=O)N3)C(C)C)cc(OC)c1 (stereo unspecified)	none (no result: ASM inhibitor, IL1B secr inh)
CCN1CCN(c2c(S(=O)(=O)c3ccc(Cl)cc3)cnc3ccccc23)CC1	TGFb SMAD3 inh inconclusive, TDP1 cell noCPT inconclusive, TDP1 cell CPT 13µM (no result: ASM inhibitor, IL1B secr inh)
COc1ccc(NC(=O)c2cnc(SCC(=O)NCCc3ccccc3)n(C)c2=O)cc1	TDP1 cell CPT inconclusive (no result: ASM inhibitor)

Screening results as filed in PubChem BioAssay.
